Records with an inconclusive call do not appear. The source made the active and inactive calls. Calls follow the shape of the dose curve; as a rule, active = well fitted activation curve with a large enough effect in the repeat runs; inconclusive = weak or mixed curves; inactive = flat fitted curve, though single readings scatter.

The assay in a line: Caspase-3/7 induction in HepG2 cells by small molecules, qHTS assay (AID 1346978). Also: nearly all actives have a fitted effect of over 15% in size. As to conditions: HepG2 caspase-3/7 activation, Caspase-Glo luminescence, 17 h; series mostly up to 92.4 µM. The text has this:
National Center for Advancing Translational Sciences [NCATS] NIH Chemical Genomics Center [NCGC] U.S. Environmental Protection Agency [EPA] National Institutes of Environmental Health Sciences [NIEHS] National Toxicology Program [NTP] Assay overview: Apoptosis is a process of programmed cell death and plays a central role in the development of multicellular organisms. It is a highly regulated process and induces cell death by activating caspases, which are the members of cysteine aspartic acid-specific protease (caspase) family. Caspases involved in apoptosis are classified by their mechanism of action as initiator caspases (caspase-2, -8, -9 and -10) and executioner caspases (caspase-3, -6, and -7). Inhibition of apoptosis results in number of cancers, autoimmune diseases, inflammatory diseases and viral infection. To identify small molecule compounds that induce apoptosis, a homogeneous, luminescent Caspase-Glo 3/7 assay was used. Wild type HepG2 cells were used to screen Tox21 libraries for identifying caspase-3/7 activity inducers.
Assay Protocol Summary: HepG2 cells were dispensed at 2,000 per well in 5uL of culture medium into white solid bottom 1536-well plates (Corning Life Sciences, Corning, NY) using a Multidrop Combi (Thermo Scientific, Waltham, MA) dispenser. The assay plates were incubated at 37 C and 5% CO2 for 5hr, and then 23nL of compounds dissolved in DMSO and positive control were transferred using a Pintool station (Wako, San Diego, CA). The assay plates were incubated at 37C and 5% CO2 for 17hr. For caspase-3/7 activity read, 4uL of Caspase-Glo 3/7 reagent (Promega Corporation, Madison, WI) was added to each well of the assay plates using Flying Reagent Dispenser (FRD, Aurora Discovery, San Diego, CA) and incubated the assay plates at room temperature for 30min. The luminescence signal was quantified using a ViewLux plate reader (Perkin Elmer, Shelton, CT).
Take `Cc1cccc(OCCOc2cccc(C)c2)c1`: the molecule was called inactive.

As to `N#CCCNCCC#N`, the outcome was inactive.

Turning to `CN1CCC[C@@H]1c1cccnc1`, the molecule was classed as inactive.

For `CC(O)C1CCCCC1` (stereo not given), the molecule was classed as inactive.

Take `CC(=O)CC(=O)c1ccccc1`: the call was inactive.

With `O=C(CC(=O)c1ccccc1)c1ccccc1`, the call was inactive.

In the case of `NCc1ccccc1`, the molecule was classed as inactive.

Turning to `Cn1c(NCCN(CCO)CCCc2ccc([N+](=O)[O-])cc2)cc(=O)n(C)c1=O`, the molecule was called inactive.

Consider `OCCC1CCCCN1` (stereo not given), for which the call was inactive.

With `Oc1ccc(Sc2ccc(O)cc2)cc1`, the outcome was inactive.

`CC(C)CCCCCCOC(=O)c1ccc(C(=O)OCCCCCCC(C)C)c(C(=O)OCCCCCCC(C)C)c1`: the call was inactive.

With `CCOc1nc2cccc(C(=O)O)c2n1Cc1ccc(-c2ccccc2-c2nn[nH]n2)cc1`, the result was inactive.

As to `CCCOc1ccc2nc(NC(=O)OC)[nH]c2c1`, the result was inactive.

For the molecule `CC(C)(C)C(=O)OCOP(=O)(COCCn1cnc2c(N)ncnc21)OCOC(=O)C(C)(C)C`, the molecule was classed as inactive.

Turning to `Cc1ncsc1CCO`, the call was inactive.

For the molecule `COC(=O)CSc1cc(N=c2sc(=O)n3n2CCCC3)c(F)cc1Cl`, the molecule was classed as inactive.

Take `CCCCOc1ccc(CC(=O)NO)cc1`: the outcome was inactive.

With `O=c1[nH]cnc2ccccc12`, the molecule was classed as inactive.

Regarding `CC(C(=O)O)c1ccc(C(=O)c2ccccc2)s1` (stereo not given), the outcome was inactive.

For `CC(C)c1ccccc1C(C)C`, the result was inactive.

`COc1ccc(OC)c(OC)c1`: the call was inactive.

In the case of `Nc1nc(N)c(-c2ccccc2)s1`, the molecule was classed as inactive.

On to `CCOC(=O)C1=NN(c2ccccc2)C(=O)C1`, for which the result was inactive.

Take `CCOc1cc(OCC)c(C(=O)CCC(=O)O)cc1OCC`: the call was inactive.

`O=[N+]([O-])c1cc[n+]([O-])cc1`: the molecule was called inactive.

Consider `COc1cc(C(C)(C)C)c(O)c(C(C)(C)C)c1`, for which the call was inactive.

Take `CC1=CC(=O)/C(=C(/C)O)C(=O)O1`: the result was inactive.

Take `O=C(O)Cc1sc(-c2ccccc2)nc1-c1ccc(Cl)cc1`: the molecule was classed as inactive.

For `O=c1c2ccccc2nnn1CCl`, the result was inactive.

Take `COc1ccc([C@@H]2Sc3ccccc3N(CCN(C)C)C(=O)[C@@H]2OC(C)=O)cc1`: the call was inactive.

Take `CC(=O)/C(C)=C/C1C(C)=CCCC1(C)C` (stereo not given): the molecule was called inactive.

For `COc1ccccc1OC(=O)Oc1ccccc1OC`, the result was inactive.

For the molecule `N#CCc1cccc(C(F)(F)F)c1`, the molecule was called inactive.

Turning to `O=C(O)/C=C/c1cnc[nH]1`, the outcome was inactive.

With `O=C(Nc1ccccc1)OCC(CN1CCCCC1)OC(=O)Nc1ccccc1` (stereo not given), the call was inactive.

With `CCCCCCOC(=O)CCC`, the molecule was classed as inactive.

As for `Cc1ccc(C(=O)C(C)CN2CCCCC2)cc1` (stereo not given), the call was inactive.

On to `Cn1c(=O)c2c(ncn2CC(O)CO)n(C)c1=O` (stereo not given), for which the result was inactive.

On to `Cl/C(=C\n1cncn1)c1ccc(Cl)cc1Cl`, for which the molecule was called inactive.

On to `CCCCc1cc2ccccc2c(OCCN(C)C)n1`, for which the result was inactive.

The values above are taken from PubChem BioAssay (Tox21).
